The structures appear in SMILES notation. In all, about 68,000 compounds went through this assay and about 2,700 (4%) showed an effect of 50% or more. This excerpt belongs to a sample that is enriched for strong results.

The subject of this experiment is Plasmodium berghei. As to the kind of experiment: Screen against P. berghei liver stage (PbLuc), transformed with Luciferase, at 2uM. In kind it is functional, HepG2. The note with it: tested at 2 uM.
As to `Cc1cc(NC(=O)Cn2cc(C#N)c(=O)c3cc(Br)ccc32)no1`, the INHIBITION came to 3.43%.
The same measure for `CC1CN(Cc2cnn(C)c2)CCN1c1ccc2nncn2n1` (stereo not given): 62.13%; for `COC(=O)C1CCCN1CC(=O)NCc1ccc(OCC(N)=O)cc1` (stereo not given): -6.33%.
The same measure for `O=C(Cn1cc(I)cn1)N1CCCC1`: 34.34%; for `CN(Cc1cccc(F)c1)C(=O)CN1CCCCC1Cn1cncn1` (stereo not given): 3.3%; for `CCn1cc(S(=O)(=O)Nc2nc3c(s2)CCCC3)cn1`: 23.02%.
The same measure for `CNS(=O)(=O)c1ccc(CNC(=O)c2cccc(C)n2)cc1`: -9.17%.
On to `O=C(c1ccc(-n2ccnc2)cc1)N1CCCC(n2ccnc2)C1` (stereo not given), for which the INHIBITION is on record as 28.87%.
The same measure for `Cc1cc(C(F)(F)F)nc(C2COCCN2S(C)(=O)=O)n1` (stereo not given): 6.64%.
In the case of `COc1ccc(CCCN2C(=O)O[C@@H]3CN(C4CCOCC4)C[C@@H]32)cc1` it was 51.81%; in that of `CCN1CCCC1CN(Cc1cc[nH]n1)CC1CCN(CCOC)CC1` (stereo not given), 18.63%.
The same measure for `CCn1nccc1S(=O)(=O)N1CCC2(CCCN(C(C)C)C2=O)C1` (stereo not given): 17.2%; for `O=C(NCCNS(=O)(=O)c1cccc(Cl)c1)C1CCCO1` (stereo not given): 1.27%.
Take `Cc1ccccc1N1CCCN(c2ccncn2)CC1`: the INHIBITION came to 53.45%.
`Cc1c(F)cccc1S(=O)(=O)NCCN`: the INHIBITION was 39.23%.
Consider `COc1ccc(CN2CCC3(CC2)CCN(c2cnn(C)c2)C3=O)cc1`, for which the INHIBITION turned out to be 65.32%.
The same measure for `CC(C(=O)NCCOc1cccc(Cl)c1)n1cncn1` (stereo not given): 56.67%.
The same measure for `CCc1noc(CS(=O)(=O)C(C)c2nc(C3CC3)no2)n1` (stereo not given): 57.16%; for `NC(=O)CN1CCC(C(=O)NCCc2nc(-c3ccccc3)cs2)CC1`: -13.72%; for `COc1ccccc1[C@@H]1CN(CC(=O)N2CCCCC2)C[C@H]1C(=O)O`: -36.91%.
With `FC1(F)CCN(Cc2cccnc2)CC12CCN(c1ccccc1)C2` (stereo not given), the INHIBITION is listed as 31.41%.
In the case of `Cc1cc(C(=O)N2CCn3cc(CN4CCOCC4)nc3C2)no1` it was 22.68%.
The same measure for `N#CCCCOc1cccnc1NC(=O)CCC1CCCC1`: -54.22%; for `O=C(C1CCCCC1)N1CCC2(CC1)CNCc1ccccc12`: 31.27%; for `Cc1cc(C(=O)NCCN2CCC(C)CC2)nn1C(C)(C)C`: 10.1%.
In the case of `CCc1nccc(CN2CCC(CNC(=O)c3occc3C)C2)n1` (stereo not given) it was -4.04%; in that of `Cc1ccc(C(=O)N2CCC(Oc3cccc(C)c3C)CC2)c(=O)[nH]1`, 7.64%; in that of `COc1cccc(CN2CCCC2c2c(C)nn(C)c2C)c1` (stereo not given), 61.53%.
For the molecule `Cc1occc1C(=O)N1CCn2c(COCC3CC3)cnc2C1C` (stereo not given), the INHIBITION stood at -5.65%.
The same measure for `O=C(NCC1CC1)C1CCC2(CCN(C(=O)c3ccoc3)CC2)O1` (stereo not given): 36.99%.
The same measure for `O=C(c1ccnnc1)N1CCC2(CC1)CN(c1ccccn1)CCO2`: -0.91%.
Consider `Cc1ncccc1NC(=O)C1=NOC2(CCN(Cc3nccs3)C2)C1` (stereo not given), for which the INHIBITION is 16.87%.
`CN(C)CCN1CC2(CCN(C(=O)c3cnccn3)CC2)OC1=O`: the INHIBITION is -48.69%.
In the case of `CCc1ncc2c(n1)CN(C(C)C(=O)N1CCOCC1)CC2` (stereo not given) it was 1.42%.
`CC(C)n1ncc2c1NC(=O)CC21C(=O)Nc2c(Cl)ccc(Cl)c21` (stereo not given): the INHIBITION was found to be -40.36%.
In the case of `Cc1ccc(NC(=O)NCCCn2nc3ccccn3c2=O)cc1` it was -17.83%.
In the case of `CC(C)c1cc(C(=O)NCCCN(C)C)nc(N2CCCC2)n1` it was 27.54%.
Consider `CN(C)CC(=O)N1Cc2nc(C(=O)NCc3ccccc3)oc2C1`, for which the INHIBITION is given as 16.4%.
In the case of `Cc1ccc(-c2cc(CN3CCc4cnc(C)nc4C3)on2)cc1` it was -34.82%; in that of `CC(C)n1nc(Cn2cccc2)c2c1CN(Cc1ccoc1)C2`, 51.4%.
The same measure for `CC(NC(=O)c1ccoc1)C(=O)N(C)Cc1cccc(C(F)(F)F)c1` (stereo not given): 2.51%; for `O=C(c1ccccn1)N(CCO)Cc1cc(Br)ccc1F`: -46.83%.
The same measure for `O=C(NCCc1ccccc1)c1cn(CCNCc2cccnc2)nn1`: 53.12%; for `O=C(c1cnc(-c2cccnc2)nc1)N1CCC(c2ccncc2)CC1`: -70.5%.
Regarding `COc1ccc(CNC(C)c2ccc3[nH]c(=O)[nH]c3c2)cc1` (stereo not given), the INHIBITION was 3.9%.
For the molecule `CN(C)C(C(=O)N1CCC(CCO)CC1)c1ccccc1F` (stereo not given), the INHIBITION came to 57.34%.
Take `CCc1nnc2n1CCN(Cc1csc(NC(C)=O)n1)C2`: the INHIBITION is reported as -5.09%.
Consider `Cc1ncc(C(=O)NC2CCN(CCOc3ccc(Br)cc3)CC2)s1`, for which the INHIBITION came out at 60.13%.
In the case of `Cc1cccc(S(=O)(=O)N2CSCC2C(=O)NCC2CC2)c1` (stereo not given) it was 3.89%.
`O=C(O)c1csc(S(=O)(=O)N2CCCc3cccc(OC(F)F)c32)c1`: the INHIBITION is listed as -58.31%.
As to `O=C(Cc1ccc(S(=O)(=O)C(F)F)cc1)N1CCCC1`, the INHIBITION was 33.7%.
In the case of `COCc1nc(C(=O)NS(=O)(=O)c2ccc(Cl)cc2F)cs1` it was -7.88%; in that of `O=C(c1cccc(-n2cccn2)c1)N1CCCOC(CN2CCCC2)C1` (stereo not given), 33.9%; in that of `Cc1nc(-c2ccoc2)n(CC(=O)NCC(C)C)c1C`, 19.53%.
In the case of `CCO[C@H]1CO[C@@]2(CCCN(S(=O)(=O)c3cccnc3)C2)C1` it was 50.35%; in that of `CC(=O)N1CCC2(CC1)COCCN2CCN(C)C`, 0.04%; in that of `Cc1nc(C)n(CC2CCCCN2c2ccnc(-c3ccccc3)n2)n1` (stereo not given), -22.89%.
The same measure for `Cc1cc(CN2CCN(CC(O)c3ccc(C)c(C)c3)CC2)no1` (stereo not given): -29.69%.
For `COCCn1c2c(ccc1=O)CC(NC(=O)c1cscn1)CC2` (stereo not given), the INHIBITION was -25.4%.
The same measure for `O=C(NCCC1COc2ccccc2O1)c1ccc(N2CC(O)C2)nc1` (stereo not given): 13.19%.
In the case of `Cc1cncc(C2CCCN(CC3CCC3)C2)n1` (stereo not given) it was 50.63%; in that of `Cc1cccc(-n2nc(CC(C)C)nc2CS(C)(=O)=O)c1`, 3.92%.
The same measure for `COCCN1CCN(Cc2cccc(C(=O)N(C)C)c2)CC1`: 21.83%; for `COc1cccc(OCC2CCCN(C(=O)CCc3cc(O)no3)C2)c1` (stereo not given): -29.65%.
As for `COCC1CN(Cc2ccc(C)o2)Cc2cnn(CC3CCOCC3)c21` (stereo not given), the INHIBITION was -24.39%.
